From PubChem BioAssay
Lassa entry inh – qHTS for Inhibitors of binding or entry into cells for Lassa Virus. Lassa virus pseudotype entry inhibition, cell reporter. Potency, µM (doses to about 37.9 µM), for inactives: at the top dose activity change, negative = inhibition, actives largely listed as inhibitors. 300,000 tested, 1.2% active; calls by dose curve; tested in HEK293 cells; further: potency means the concentration at half of the fitted maximal effect; nearly all actives have a fitted effect of over 50% in size
HCMV antiviral – qHTS Assay for inhibitors of the human cytomegalovirus (HCMV); HFF cells, HCMV-luciferase reporter, 72 h; stronger effect = lower value; activity change, negative = inhibition, % at 57.5 µM; 410,000 tested, 4.5% active; AID 1259415, 2018; in the data active means activity change below about -60%; inconclusive means no clear call, values can overlap the other calls; inactive means above about -39%
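Compounds were evaluated in HFFs infected with an HCMV luciferase reporter virus (MOI 1 PFU/cell). Luciferase in lysates collected 72 h post infection served as the replication measure.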
MARV entry inh – qHTS for inhibitors of binding or entry into cells for Marburg Virus | 300,000 tested, 1.8% active | Marburg virus pseudotyped entry inhibition, cell reporter | AID 540276, 2011 | Potency, µM (highest dose often 37.8 µM), without a hit: top-dose activity change, negative = inhibition, usual class: inhibitors; calls by dose curve; tested in HEK293 cells; further: potency means the concentration at half of the fitted maximal effect
FMDV inh – High Throughput Screening for Foot and Mouth Disease Virus Antivirals | FMDV antiviral cell-based qHTS | Potency, µM (doses to about 57.9 µM), without a hit: top-dose activity change, negative = inhibition, actives largely listed as inhibitors | 410,000 tested, 1.2% active; calls by dose curve; tested in HEK293T cells; further: read-out not given here; potency means the concentration at half of the fitted maximal effect; nearly all actives have a fitted effect of over 45% in size
Numbers without * were called inactive; [ ] = remark or other dose. Shown are actives, neighbours in structure and some others; about 6.2% of the full set was active somewhere. On the % scale 0 is the no-effect control and ±100 the full control effect.

Screening Cc1ccc(N(CC(=O)Nc2ccccc2C(=O)NCc2ccco2)S(=O)(=O)c2ccccc2)cc1C returned Lassa entry inh inconclusive, HCMV antiviral 5.4, MARV entry inh inconclusive and FMDV inh -15.1%.
Screening CC(C)OCCCn1c(SCc2cccc(Br)c2)nc2c(sc3ccccc32)c1=O returned Lassa entry inh 0.0%[46.1 µM], HCMV antiviral -4.1 and FMDV inh -19.0%.
Screening O=C(O)CCn1cc(/C=C/C(=O)c2ccc(Cl)cc2)c(-c2ccc(Br)cc2)n1 returned Lassa entry inh -26.2%, HCMV antiviral -25.0, MARV entry inh -25.5% and FMDV inh 15.8µM*.
CCc1ccc(OCC(=O)NC(NC(=S)Nc2ccc(C)cc2C)C(Cl)(Cl)Cl)cc1 (stereo unspecified) was read as Lassa entry inh -26.8%, HCMV antiviral -63.7*, MARV entry inh inconclusive and FMDV inh inconclusive.
For COc1ccc(NC(=O)c2ccc(CN3CCN(c4ccccc4)CC3)cc2)cc1OC the results were Lassa entry inh inconclusive, MARV entry inh 10µM* and FMDV inh -8.0%.
`CCOc1ccc(NC(=O)c2cc3c(-c4ccccc4F)nn(C)c3s2)cc1` gave Lassa entry inh inconclusive, HCMV antiviral 2.8, MARV entry inh 25.9%[46.1 µM] and FMDV inh -15.8%.
Screening COc1ccc2nc3cc(Cl)ccc3c(Nc3ccc(O)c(CN4CCN(C)CC4)c3)c2c1 returned Lassa entry inh inconclusive, HCMV antiviral 17.2, MARV entry inh 4.47µM* and FMDV inh 1.2%.
For O=C(/C=C/c1ccco1)Nc1ccc(Cl)c(-c2nc3cc(Cl)ccc3o2)c1 the results were Lassa entry inh -18.2%[46.1 µM], HCMV antiviral 70.9 and FMDV inh -1.3%.
Cc1ccc(-c2nnc(Nc3ccc(Cl)c(Cl)c3)c3ccccc23)cc1S(=O)(=O)NCCO was read as Lassa entry inh inconclusive, HCMV antiviral -90.5* and FMDV inh 16.9%.
Screening Cc1ccc(-n2nc3ccc(N)cc3n2)cc1 returned Lassa entry inh 11.2µM*, HCMV antiviral 62.7, MARV entry inh inconclusive and FMDV inh 10.8%.
Screening CCCn1c(=N)n(CC(O)COc2ccc(C)cc2)c2ccccc21 (stereo unspecified) returned Lassa entry inh inconclusive, HCMV antiviral -6.4, MARV entry inh inconclusive and FMDV inh inconclusive.
For Cc1ccc(OCCNC(=O)c2cncc(Br)c2)cc1C the results were Lassa entry inh 1.8%, HCMV antiviral -107.3*, MARV entry inh 8.6% and FMDV inh -15.1%.
COc1ccc(/C=C(/C#N)C(=O)Nc2cccc([N+](=O)[O-])c2)cc1C(=O)O was read as Lassa entry inh -2.7%[46.1 µM], HCMV antiviral -101.8*, MARV entry inh -8.8%[46.1 µM] and FMDV inh -17.1%.
COc1ccccc1Cc1c(-c2ccc(C)cc2)nc2cc(C)c(Br)c(C)n12 was read as HCMV antiviral 81.3 and FMDV inh 14.2%.
`CCN(c1ccccc1)S(=O)(=O)c1c(-c2ccc(C)cc2)csc1C(=O)OC` gave Lassa entry inh inconclusive, HCMV antiviral -66.9* and FMDV inh -14.6%.
Cc1ccc(-n2c(/C=C/c3c(C)n(C)c4ccccc34)nc3ccccc3c2=O)cc1 was read as Lassa entry inh 12.7%[46.1 µM], HCMV antiviral -1.8 and FMDV inh -3.0%.
O=C(NC(NC1CCS(=O)(=O)C1)C(=O)c1cccs1)c1ccccc1 (stereo unspecified) was read as Lassa entry inh 1.4%, HCMV antiviral 25.3, MARV entry inh 4.1% and FMDV inh -5.4%.
`COc1cccc(Nc2c3c(nc4c(-c5ccccc5)c(C)nn24)CCC3)c1` gave Lassa entry inh inconclusive, HCMV antiviral -63.4*, MARV entry inh inconclusive and FMDV inh inconclusive.
Screening COc1ccc2oc(C(=O)OCC(=O)c3ccc4c(c3)OCCO4)c(C)c2c1 returned Lassa entry inh 16.4µM*, HCMV antiviral -21.5, MARV entry inh inconclusive and FMDV inh inconclusive.
Screening COC(=O)c1c(-c2ccc(Cl)cc2)noc1N1CCN(c2cc(C)ccc2C)CC1 returned Lassa entry inh 0.5%[46.1 µM], HCMV antiviral 7.2 and FMDV inh inconclusive.
For COc1ccc2ccccc2c1/C=N/NC(=O)c1sc(N)c(C#N)c1C the results were Lassa entry inh inconclusive, HCMV antiviral -27.5, MARV entry inh -9.0% and FMDV inh 0.9%.
`O=S(=O)(NC(=S)c1ccccc1)c1ccccc1` gave Lassa entry inh 10.8%[46.1 µM], HCMV antiviral -35.7, MARV entry inh 1.2%[46.1 µM] and FMDV inh 6.3%.
Cc1ccc(NC(=O)CSc2nc3ccccc3c3nc4ccccc4n23)cc1 was read as Lassa entry inh inconclusive, HCMV antiviral -87.5*, MARV entry inh 6.51µM* and FMDV inh -6.7%.
`Cn1cc(C(=O)N/N=C/c2ccc(Br)c([N+](=O)[O-])c2)c2ccccc21` gave Lassa entry inh -0.3%, HCMV antiviral inconclusive, MARV entry inh -3.0%[46.1 µM] and FMDV inh -2.6%.
O=C(Nc1ccccc1)Nc1ccc(Cl)c(S(=O)(=O)N2CCOCC2)c1 was read as Lassa entry inh -21.4%[46.1 µM], HCMV antiviral -62.4*, MARV entry inh inconclusive and FMDV inh inconclusive.
For COc1c2ccccc2nc2occc12 the results were FMDV inh -2.4%.
`Cn1c(=O)[nH]c2nnc(-c3ccc(Cl)c(Cl)c3)nc2c1=O` gave Lassa entry inh 10µM*, HCMV antiviral 25.2, MARV entry inh inconclusive and FMDV inh -30.0%.
For CCOc1ccc(NC(=O)CN2C(=O)c3ccccc3Sc3ccc(C(=O)OC)cc32)cc1 the results were Lassa entry inh 1.6%[46.1 µM], HCMV antiviral 13.6 and FMDV inh -6.8%.
CCCCSCCCNC(=O)CN1C(=O)COc2ccc(S(=O)(=O)N3CCC(C)CC3)cc21 was read as Lassa entry inh 6.7%[46.1 µM], HCMV antiviral 1.4, MARV entry inh -9.9%[46.1 µM] and FMDV inh -19.5%.
`COc1cc(-c2cnc3c(NC=O)cc(-c4ccc(C)cc4)cn23)cc(OC)c1OC` gave HCMV antiviral -76.1* and FMDV inh 0.0%.
Cc1cccc(N2CCN(C(=O)c3ccc4c(c3)N(Cc3cccc(Cl)c3)C(=O)c3ccccc3S4=O)CC2C)c1 (stereo unspecified) was read as Lassa entry inh inconclusive, HCMV antiviral -67.2* and FMDV inh -19.5%.
Screening COc1ccc(-c2nc(SCC(=O)Nc3ccc4c(c3)OCO4)c(-c3ccc(OC)cc3)[nH]2)cc1 returned Lassa entry inh 0.2%[46.1 µM], HCMV antiviral -90.4*, MARV entry inh 6.6%[46.1 µM] and FMDV inh -6.7%.
Screening CC1=C[C@@H](COCc2ccccc2)O[C@@]2(C1)C(=O)N(CC1CC1)c1ccccc12 returned MARV entry inh 0.8%[14.2 µM].
O=C(CN1CCSC1=O)N1CCN(S(=O)(=O)c2ccc(Cl)cc2)CC1 was read as Lassa entry inh 0.4%, HCMV antiviral -60.4*, MARV entry inh 2.9% and FMDV inh inconclusive.
For CCn1ccc2cc(S(=O)(=O)N3CCCN(C(=O)Nc4ccc(C)cc4Cl)CC3)ccc21 the results were Lassa entry inh inconclusive, HCMV antiviral -25.6 and FMDV inh -1.8%.
`CC(C)(C)C1CCC(=NNC(=O)CN(c2ccccc2)S(=O)(=O)c2ccccc2[N+](=O)[O-])CC1` (stereo unspecified) gave Lassa entry inh 8.5%, HCMV antiviral -17.5, MARV entry inh 3.9% and FMDV inh -26.2%.
Screening C[C@H]1CCC/C=C/[C@@H]2C[C@H](O)C[C@H]2[C@@H](O)/C=C/C(=O)O1 returned Lassa entry inh 0.398µM*, HCMV antiviral -76.2*, MARV entry inh 0.282µM* and FMDV inh -19.7%.
